Assay outcomes as filed in PubChem.
Tau filament bind: qHTS Assay for Tau Filament Binding; recombinant tau filaments, thioflavin S fluorescence, 15 h; filaments grown with octadecylsulfate alongside compound; Potency, µM (doses to about 57.1 µM), inactives show at the top dose activity change, negative = inhibition; actives 2% (n = 71,000); AID 596, 2007; Microtubule-associated protein tau (Homo sapiens), P10636;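 also: % is scaled to controls: 0 for no effect and ±100 for the full control effect; actives lower thioflavin S fluorescence by blocking filaments or displacing dye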
Target sequence (P10636 whole entry, looked up): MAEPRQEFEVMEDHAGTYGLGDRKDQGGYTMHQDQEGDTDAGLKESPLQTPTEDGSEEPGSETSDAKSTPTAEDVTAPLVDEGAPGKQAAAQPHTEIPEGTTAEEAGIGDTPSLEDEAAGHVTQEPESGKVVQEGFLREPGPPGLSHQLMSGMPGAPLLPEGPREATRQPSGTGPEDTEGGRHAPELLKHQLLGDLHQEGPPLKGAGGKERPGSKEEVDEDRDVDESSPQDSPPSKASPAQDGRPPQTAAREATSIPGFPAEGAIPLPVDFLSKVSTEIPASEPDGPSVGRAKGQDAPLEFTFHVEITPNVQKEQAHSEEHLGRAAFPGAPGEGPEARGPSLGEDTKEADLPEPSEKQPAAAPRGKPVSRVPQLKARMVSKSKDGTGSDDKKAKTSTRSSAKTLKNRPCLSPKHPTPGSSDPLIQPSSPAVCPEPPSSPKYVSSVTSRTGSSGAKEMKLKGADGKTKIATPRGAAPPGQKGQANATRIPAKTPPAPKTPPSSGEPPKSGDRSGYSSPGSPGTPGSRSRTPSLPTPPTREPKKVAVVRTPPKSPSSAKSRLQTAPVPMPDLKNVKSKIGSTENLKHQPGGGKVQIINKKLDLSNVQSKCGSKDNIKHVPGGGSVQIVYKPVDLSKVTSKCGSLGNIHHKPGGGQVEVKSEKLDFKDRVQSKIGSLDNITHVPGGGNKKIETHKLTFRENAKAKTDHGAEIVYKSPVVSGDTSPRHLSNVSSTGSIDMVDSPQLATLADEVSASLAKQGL
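ThS-based fibril read: tau 1 uM final, inducer ODS 30 uM final, 37 C for 15 h, ex 450/em 510 nm.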
PK Bst: Pyruvate Kinase; purified pyruvate kinase, luminescence ATP production; ribose 5-phosphate activator present at AC10; Potency, µM; actives 1.2% (n = 51,000); AID 361, 2006; in the data active = potency below about 11 µM; inconclusive = mostly about 12 µM to 25 µM;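 the screen sought inhibitors and activators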;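 also: scaled between full activation by ribose 5 phosphate and full inhibition by luteolin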
Luciferase inh: qHTS Assay for Inhibitors of Firefly Luciferase; Luciferin 4-monooxygenase (Photinus pyralis), P08659; purified firefly luciferase, luminescence, 8 min; Potency, µM (top dose mostly 57.1 µM), for the others: top-dose activity change, negative = inhibition, usual class: inhibitors; actives 2.2% (n = 72,000); AID 411, 2009; also: % is scaled to controls: 0 for no effect and ±100 for the full control effect; nearly all actives have a fitted effect of over 40% in size
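Here, luciferase activity is measured as luminescence following an 8 min room-temperature reaction at 10 uM ATP, pH 7.2. Every library sample is titrated.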
Casp1 inh: qHTS Assay for Allosteric/Competitive Inhibitors of Caspase-1 | P29466 | Caspase-1 enzyme, Ac-WEHD-AFC fluorogenic rate | Potency, µM (series often up to 57.5 µM), for inactives: at the top dose activity change, negative = inhibition, actives largely listed as inhibitors | actives 0.03% (n = 75,000);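 also: plate controls were vehicle for no effect and no substrate for full effect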
Caspase-7 inhib: qHTS Assay for Allosteric/Competitive Inhibitors of Caspase-7. actives 0.02% (n = 75,000). recombinant caspase-7, Ac-DEVD-AFC fluorescence rate. AID 889, 2007. Potency, µM (top dose mostly 57.5 µM), inactives show at the top dose activity change, negative = inhibition, usual class: inhibitors. P55210; active = well fitted inhibition curve with a large enough effect in the main read-out, with a control signal flat, not every such curve was filed as active; inconclusive = small, poorly fitted or top-dose-only effect, or a change in a side signal; also: % of control where 0% means no effect
* = called active by the depositor; i = inactive; ? = inconclusive; nt = not tested or not shown; [ ] = another dose, or the depositor's remark. An excerpt weighted towards active compounds, which were near 4% of everything screened. Unless noted, calls follow the shape of the dose curve; as a rule, active = well fitted curve in the direction sought with a large enough effect; inconclusive = small, poorly fitted or top-dose-only effect, or another doubt; inactive = no such curve, though single readings can be large; an effect the other way counts as inactive or inconclusive. Potency is read from the fitted curve at half-maximal effect.

SMILES	Tau filament bind	PK Bst	Luciferase inh	Casp1 inh	Caspase-7 inhib
O=C(c1ccccc1)c1ccc(N2CCCC2)cc1	-17.1%	nt	12.6µM*	?	-23.0%
O=c1n(-c2ccccc2)c(=O)n2n1CC[C@H]1/C(=N\OC[C@@H](O)COCc3ccco3)[C@H]3O[C@@H]3[C@@H](O)[C@@H]12	nt	nt	-0.7%[11.4 µM]	3.6%[11.5 µM]	0.4%[11.5 µM]
CC(C)(C)c1ccc(C(=O)/C=C2\NC(=O)CS2)cc1	3.2%	3.3*	2.51µM*	-1.4%	0.0%
CCc1cc(=O)oc2cc(C)c(CN3CCCC(C)C3)c(O)c12 (centres undefined)	nt	>25.6	-1.2%[25.5 µM]	nt	nt
Nc1nc2nccc(-c3ccc(Cl)cc3)n2n1	1.4%	6.04*	?	-0.6%	-1.1%
CCc1nnc(NC(=O)CCC(=O)N2CCN(Cc3ccccc3)CC2)s1	1.1%	nt	12.6µM*	0.6%	-0.7%
O=[N+]([O-])c1ccc(NN=C2c3ccccc3Cc3ccccc32)c([N+](=O)[O-])c1	?	nt	0.9%[11.4 µM]	-2.0%[11.5 µM]	-1.3%[11.5 µM]
N#Cc1c(-c2ccco2)c2c([nH]c1=S)CCCC2	31.6µM*	nt	-20.8%	?	-26.0%
COc1ccc(NC(=O)Nc2nccs2)cc1	-5.6%	i	12.6µM*	1.2%	-0.5%
CCCC(=O)Nc1ccc2oc(-c3cccnc3)nc2c1	-7.3%	nt	-13.6%	-1.9%	-3.6%
O=C(/C=C/N1CCOCC1)c1cc2ccccc2o1	4.4%	nt	12.6µM*	-5.2%	-4.5%
Nc1ccc2oc(-c3cccc(Br)c3)nc2c1	-2.9%	nt	7.94µM*	-11.3%	-20.9%
Cc1cccn2c(=O)c3cc(C(=O)NCc4ccco4)c(=N)n(CCc4ccccc4)c3nc12	1.58µM*	nt	-1.3%	nt	?
CC(C)(C)C(=O)Nc1ccc(-c2cn3ccsc3n2)cc1	-5.7%	1.57*	1µM*	0.7%	-1.0%
Cc1csc(C(C#N)C(=O)c2cc3ccccc3o2)n1 (centres undefined)	-4.3%	?	12.6µM*	0.0%	4.2%
N#Cc1nc(-c2ccc(OCc3ccccc3)cc2)oc1NCCN1CCOCC1	156.7%	4.47*	2.5%	-5.2%	-8.2%
O=C1c2ccccc2C(=O)C1c1ccc2ccccc2n1	0.631µM*	1.14*	0.794µM*	-2.1%	-0.2%
O=C(CSc1nnc(C2CC2)n1Cc1ccccc1)c1cc2ccccc2o1	10µM*	>57	0.9%	-4.2%	-2.6%
CCOC(=O)C(C(C)=O)c1c(Br)c(O)c(O)c2c(C(=O)c3ccc(C)cc3)coc12 (centres undefined)	10µM*	>57	-5.8%	-2.4%	-3.1%
Cc1nc2cc(NC(=O)N3c4ccccc4CC3C)ccc2o1 (centres undefined)	-3.9%	?	12.6µM*	-1.0%	-1.1%
Cn1cccc1C(=O)OCc1csc(-c2ccccc2)n1	-17.2%	9.32*	7.94µM*	1.7%	-0.7%
NCCC[C@@H](CC(=O)N[C@@H]1CCCC[C@H]1C(=O)N[C@H](CC(=O)N[C@@H](CCC(=O)O)CC(=O)O)Cc1c[nH]c2ccccc12)NC(=O)C[C@H](CO)NC(=O)[C@@H]1CNCC[C@H]1N	-13.3%	nt	nt	nt	nt
COc1ccc(-c2c3c([nH]c(=S)c2C#N)CCC3)cc1	nt	>11.4	-2.9%[25.5 µM]	nt	nt
COCC(=O)N1CCC[C@@]2(CCN(C(c3ccccc3)c3ccccc3)C2)C1	6.5%	nt	-2.9%[11.4 µM]	-4.6%	-1.9%
O=C(O)[C@H]1[C@H](C(=O)O)[C@H](C(=O)O)C[C@@H]1C(=O)O	7.7%[11.4 µM]	nt	1.5%[11.4 µM]	-0.2%[11.5 µM]	1.2%[11.5 µM]
SMILES	Tau filament bind	PK Bst	Luciferase inh	Casp1 inh	Caspase-7 inhib
CN(C)c1ccc(C=Nc2cnn(C)c2C(N)=O)cc1	nt	i	-18.0%[25.5 µM]	nt	nt
CCNc1ncc2nc(-c3ccc(F)cc3)c(=O)n(CCOC)c2n1	14.6%	nt	0.5%[11.4 µM]	nt	?
COC(=O)c1ccc(C(NC(=O)OCc2ccccc2)/C(=C/[C@@H](C)C(=O)NCc2ccc(S(C)(=O)=O)cc2)c2cccnc2)cc1 (some centres undefined)	1.5%	nt	nt	-2.6%	-0.1%
COC(=O)c1ccc(C(NC(=O)OCc2ccccc2)/C(C)=C/[C@@H](C)C(=O)NCc2nn(-c3ccccc3)nc2C)cc1 (some centres undefined)	8.6%	nt	nt	-2.6%	-2.3%
N#CC(C(=O)NC1CCCCC1)c1nc2ccccc2nc1N1CCOCC1 (centres undefined)	6.6%	>57	0.0%	-3.3%	-3.4%
COc1ccc(NC(=O)c2cc(-c3ccc(C)o3)nc3ccccc23)cc1OC	48.5%	3.67*	2.51µM*	-9.2%	-10.1%
Cc1cc(C(=O)CN2C(=O)c3ccccc3C2=O)c(C)n1Cc1cccs1	8.9%	11.3*	7.94µM*	-2.4%	-2.7%
O=C(Nc1ccc(CN2CCCCC2)cc1)c1ccc2c(c1)OCO2	24.4%	>57	-20.4%	-0.6%	-0.7%
O=C(O)CC[C@]1(C(=O)O)CCC(=O)c2ccccc21	-2.8%[11.4 µM]	nt	3.9%[11.4 µM]	-1.8%[11.5 µM]	0.2%[11.5 µM]
COc1ccc(N2CCN(C(=O)c3ccc(NS(=O)(=O)c4ccc(F)cc4)cc3)CC2)cc1	15.8µM*	>57	-3.8%	-4.6%	-0.8%
CCCc1cc(C(=O)Nc2cccc(Cl)c2)no1	11.8%	nt	15.8µM*	-1.7%	-0.7%
CC(C)CO/N=C1/C[C@@H](O)[C@@H](O)[C@@H]2[C@@H]3C(=O)N(C(C)(C)C)C(=O)[C@H]3CC[C@@H]12	nt	nt	-1.0%[11.4 µM]	-0.2%[11.5 µM]	0.3%[11.5 µM]
CCOC(=O)c1c(C)n(C)c2ccc(O)c(CN(C)C)c12	2.7%	>57	-2.4%	-1.5%	-1.5%
O=C1[C@@H]2C=CC=CC2=NC(=S)N1CCN1CCC(=C(c2ccc(F)cc2)c2ccc(F)cc2)CC1	145.9%	nt	1.1%	1.5%	-0.8%
CCC(CC)COC(=O)C(C#N)c1nc2ccccc2nc1N1CCN(CC)CC1 (centres undefined)	1.26µM*	nt	1.7%	?	?
COc1cc(NC(=O)c2cc3c(C)nc4ccccc4c3o2)cc(OC)c1OC	457.7%	nt	-3.7%	-3.7%	-1.8%
CCOc1ccc(S(=O)(=O)Nc2cccc(C(=O)N3CCN(c4ccc(OC)cc4)CC3)c2)cc1	-16.4%	>57	0.7%	-4.1%	-4.3%
O=c1c(-c2ccccc2)nc2cncnc2n1Cc1ccccc1	20µM*	nt	-0.1%[11.4 µM]	-5.3%	-17.0%
COc1ccc(-c2nc3cnc(N(C)C)nc3n(C)c2=O)cc1	180.6%	nt	-8.3%[11.4 µM]	nt	?
Cc1cccn2c(=O)c3cc(C(=O)NCc4ccco4)c(=N)n(C(C)C)c3nc12	90.3%	nt	-0.8%	nt	?
Cc1ccc(NC2=CC(=O)CC(c3ccco3)C2)c(N)c1 (centres undefined)	-29.3%	nt	1.9%	-0.3%	-3.2%
Cc1ccc(-c2nc3ccccc3[nH]2)cc1NC(=O)c1ccco1	-1.2%	i	20µM*	-1.2%	-1.1%
Cn1c(C(=O)NCc2ccc3c(c2)OCO3)cc2sccc21	5.6%	>57	-1.3%	1.9%	-4.5%
COc1cccc(Cn2c(=O)c(-c3ccccc3)nc3cncnc32)c1	20µM*	nt	-0.3%[11.4 µM]	-12.0%	-14.3%
Cc1cc(Cl)ccc1Nc1sc(C(=O)c2cc3cc(Cl)ccc3o2)c(N)c1C#N	3.16µM*	nt	1.5%[11.4 µM]	-3.3%[11.5 µM]	-8.2%[11.5 µM]
SMILES	Tau filament bind	PK Bst	Luciferase inh	Casp1 inh	Caspase-7 inhib
OC[C@@H](O)[C@@H](O)[C@@H](O)[C@@H](O)c1nc2ccc(Cl)cc2[nH]1	8.5%[11.4 µM]	nt	2.4%[11.4 µM]	0.0%[11.5 µM]	1.4%[11.5 µM]
CC(=O)Nc1ccc(NC(=O)c2ccco2)cc1	-2.2%	nt	-8.7%	-0.9%	-2.2%
CC(C)n1c(=N)c(C(=O)NCCc2ccccc2)cc2c(=O)n3ccccc3nc21	3.16µM*	>57	2.8%	nt	?
Brc1ccccc1-c1nc(-c2ccccc2)no1	-7.1%[11.4 µM]	nt	3.16µM*	-1.5%	-1.3%
COCC(=O)N1CCC[C@@]2(CCN(Cc3ccc(C#N)cc3)C2)C1	8.3%	nt	1.3%[11.4 µM]	-2.8%	-1.3%
Cc1nn2c3c(cnc2c1-c1ccccc1)C(=O)CCC3	-4.9%	>57	1.4%	-3.5%	-2.2%
